# In PubChem BioAssay (Tox21):
# Where “and” joins values, the source holds several entries; their conditions need not be identical. Equal entries are not always repeated. Inconclusive results are not listed. The source holds several records for some structures; these can differ, active in one and inactive in another. Calls of active or inactive are those of the source. Calls follow the shape of the dose curve; as a rule, active = well fitted cell-killing curve with a large enough effect in the repeat runs; inconclusive = weak or mixed curves, or effect the other way; inactive = flat fitted curve, though single readings scatter.
# Assay: qHTS RealTime-Glo MT Cell Viability Assay in HEK293 cells - 32 hour (AID 1224868); also: nearly all actives have a fitted effect of over 50% in size; as to activity change, negative = cytotoxic: top concentration of the series differs between compounds
# Details: RealTime-Glo luminescence; series mostly up to 76.8 µM; activity change, negative = cytotoxic: at the top concentration
# From the text: National Center for Advancing Translational Sciences [NCATS]
# NIH Chemical Genomics Center [NCGC]
# U.S. Environmental Protection Agency [EPA]
# National Institutes of Environmental Health Sciences [NIEHS]
# National Toxicology Program [NTP]
# U.S. Food and Drug Administration [FDA]
# Measure of cell viability is critical in the cell-base assay. Analysis of cell viability is necessary for the characterization of cell responses to cytotoxic drugs and environmental stress. A RealTime-Glo MT Cell Viability Assay to monitor cell viability in real time of continues cell culture during 40 hours of compound treatment was used to screen Tox21 10K library compounds in Hek293 cells. The RealTime-Glo MT Cell Viability Assay is a nonlytic, homogeneous, bioluminescent method to measure cell viability in real time using a simple, plate-based method. The assay involves adding NanoLuc luciferase and a cell-permeant prosubstrate to cells in culture. Viable cells reduce the proprietary prosubstrate to generate a substrate for NanoLuc luciferase. This substrate diffuses from cells into the surrounding culture medium, where it is rapidly used by the NanoLuc Enzyme to produce a luminescent signal. The signal correlates with the number of viable cells, making the assay well suited for cytotoxicity studies.
# Tox21 Assay Protocol Summary:
# The mixture of Hek293 cell suspension and reagents were dispensed at 600cells/6 ul/well in 1536-well tissue culture treated black solid bottom plates using a Multidrop dispenser. After the assay plates were incubated at a 37 C/5% CO2 incubator for 5 hours, 23 nL of compounds dissolved in DMSO, positive and negative controls was transferred to the assay plate by a pintool work station. The plates were incubated at 37 C for 40 hours. The luminescence intensity were measured at 0h, 8h, 16h, 24h, 32h and 40h time points using ViewLux plate reader during compound treatment.
# % is scaled to controls: 0 for no effect and ±100 for the full control effect; potency is read from the fitted curve at half-maximal effect.
Compound,"activity change, negative = cytotoxic",Potency
C[C@H]1O[C@H](OC2[C@@H](O)[C@@H](O)C(O)[C@H](O)[C@H]2O)[C@@H](N)C[C@@H]1N=C(N)C(=O)O (stereo not given in full),3.74% (inactive),
O=C1NC(=O)C(=O)C(=O)N1,0.238% (inactive),
COC1=CC(=O)O[C@@H](/C=C/c2ccc3c(c2)OCO3)C1,-24.8% (inactive),
O=C=NC1CCCCC1,10.3% (inactive),
NCCc1cc(O)c(O)cc1O,1.48% [at 35.3 µM] (inactive),
CCOC(=O)NC(O)C(Cl)(Cl)Cl (stereo not given),3.84% [at 35.3 µM] (inactive),
CCC1(C2=NCCN2)Cc2ccccc2O1 (stereo not given),8.5% [at 35.3 µM] (inactive),
CN(C1CCCCC1)C1CCCCC1,-0.298% (inactive),
O=C(O)C(F)(F)C(F)(F)C(F)(F)C(F)(F)C(F)(F)F,0.925% (inactive),
CCC1(CCC(C)C)C(=O)NC(=O)NC1=O,-1.77% (inactive),
CCOC(=O)c1cn2nc(OP(=S)(OCC)OCC)cc2nc1C,,13.8 µM (active)
C=C(Cl)Cl,10% (inactive),
Cc1ccc(N)c(C)c1,,inactive
Nc1ccccc1C(=O)OCC(O)CO (stereo not given),5.73% [at 35.3 µM] (inactive),
NC(=O)CF,1.08% (inactive),
CCCCC1C(=O)NC(=O)N(C2CCCCC2)C1=O (stereo not given),2.42% [at 35.3 µM] (inactive),
O=C1c2ccccc2C(=O)N1SC(Cl)(Cl)Cl,,6.82 µM (active) and 6.92 µM (active)
O=C(NC(=O)c1cc(F)c(F)cc1Cl)Nc1cc(F)ccc1N1CCC(C(=O)O)CC1,19.1% [at 35.3 µM] (inactive),
C[N+](C)(C)CCOC(=O)C(O)(c1ccccc1)c1ccccc1,0.532% [at 35.3 µM] (inactive),
CCCC1CCCCN1 (stereo not given),5.49% [at 35.3 µM] (inactive),

Compound,"activity change, negative = cytotoxic",Potency
CN1C[C@H](C(=O)N[C@]2(C)O[C@@]3(O)[C@@H]4CCCN4C(=O)[C@H](Cc4ccccc4)N3C2=O)C=C2c3cccc4[nH]cc(c34)C[C@H]21,,27.7 µM (active) and inactive
CCCCOC(=O)CCC(=O)OCCCC,0.0062% (inactive),
CC(C)(C)NCC(O)c1cc(Cl)c(N)c(C(F)(F)F)c1 (stereo not given),0.318% [at 35.3 µM] (inactive),
O=S(=O)(c1ccccc1)c1ccccc1,-0.0347% (inactive),
C[C@H]1[C@@H]2Cc3ccc(O)cc3[C@@]1(C)CCN2C,-8.49% [at 200 µM] (inactive),
Nc1cccc2ccccc12,,inactive
Nc1ccccc1C(=O)OCCc1ccccc1,,24.5 µM (active)
ClCc1ccccc1Cl,0.177% (inactive),
CC(C)(C)c1ccc(CCOc2ncnc3ccccc23)cc1,2.42% (inactive),
Nc1cc(Cl)cc(C(=O)O)c1Cl,,inactive
C1CCNCC1,2.28% (inactive),
Cc1cnc(C2=NC(C)(C(C)C)C(=O)N2)c(C(=O)O)c1 (stereo not given),6.92% (inactive),
C[N+]1(CCF)[C@@H]2CC[C@H]1CC(OC(=O)C(O)(c1ccccc1)c1ccccc1)C2 (stereo not given in full),1.34% [at 35.3 µM] (inactive),
C[N+](C)(C)CC1CO1 (stereo not given),0.827% (inactive),
CC(C)(C#N)C(C)(C)C#N,-5.46% (inactive),
CC(O)CN1CCN(CC(=O)[O-])CCN(CC(=O)[O-])CCN(CC(=O)[O-])CC1.[Gd+3] (stereo not given),2.6% [at 35.3 µM] (inactive),
O=CC=O,4.46% (inactive),
Clc1ccccc1,-1.53% (inactive),
CN1CC[C@]23c4c5ccc(O)c4O[C@H]2[C@@H](O)C=C[C@H]3[C@H]1C5,-0.582% (inactive),
C=CC(=O)NC(C)(C)CC(C)=O,4.82% (inactive),
